Test results reported in ChEMBL document CHEMBL3988442, “University of Dundee, Small-Polar-MMV Screening Library” (2021).
Out of some 48,000 compounds screened, about 13,000 (27%) showed an effect of 50% or more. This is one part of the list.

Test system: Wolbachia pipientis
Test: Anti-Wolbachia Cell-Based Screen
Type: functional
Set-up: scale not given: in the data most compounds retested in dose-response had high values
Settings: 5 µM

| Compound | Percent Effect [%] |
| --- | --- |
| O=C(O)C(F)(F)F.c1cnc(N2C[C@H]3CCN(CC4CC4)C[C@H]3C2)cn1 | 93.44 |
| Cc1cc(=O)n2ncnc2n1CC(O)c1cc(Cl)ccc1Cl (stereo not given) | -47.28 |
| CC(C)c1nc(C2CCCN(C(=O)CN3CCN(C)CC3)C2)no1 (stereo not given) | -17.54 |
| Cc1cc2c(cc1C(=O)N1CC[C@H](CO)[C@@H](O)C1)OCCO2 | -2.803 |
| CC(=O)Nc1ccc(-c2cn(CCn3c(C)cc(C)nc3=O)nn2)cc1 | -7 |
| CC(C)n1ccnc1C1CCN(C(=O)N2CCCC2)CC1 | -25.38 |
| Cc1ccc([C@@H]2CN(C(=O)c3cc[nH]c3)C[C@H]2NC(=O)C2CC2)cc1 | 18.05 |
| O=S(=O)(C1CC1)N1CCc2c(CN3CCOCC3)cncc2C1 | 82.99 |
| Cc1ccc(-c2ncc(CNc3cnccc3CO)s2)o1 | 8.317 |
| COc1ccc(-c2nnc([C@H]3CCN(CC(C)(C)C)C3)o2)cc1 | 4.195 |
| Cc1ccnc(NCCNC(=O)c2ccccc2NCC(=O)O)c1 | -16.08 |
| CS(=O)(=O)NC1CCN(C(=O)c2cc3ccccc3s2)C1 (stereo not given) | -26.49 |
| COc1c(CNCc2ccccc2CO)c(C)nn1C | -3.857 |
| Cc1nn(C)c(C)c1NC(=O)CNC(c1ccc(F)cc1)C1CCC1 (stereo not given) | 19.96 |
| CCNc1nc(-c2cccnc2)c(-c2ccnc(N3CCCC3)n2)s1 | 59.83 |
| c1cnc(NCc2n[nH]c3c2CCN(Cc2ccncc2)C3)nc1 | -7.099 |
| CCN1CC(C(=O)NC(C)(C)C)CC1=O (stereo not given) | -9.629 |
| CC1=CCN(C(=O)Nc2ccccc2N2CCOC2=O)CC1 | 8.909 |
| Cc1nccn1C1(C(=O)O)CCN(Cc2ccc3c(c2)OCCO3)CC1 | -9.809 |
| Cc1n[nH]c(C)c1-c1nccnc1CC1CCCN(C)C1 (stereo not given) | 113 |
| Cc1nc(C)c(CNC(=O)NC(c2nnc3n2CCC3)C(C)C)s1 (stereo not given) | -4.122 |
| Cc1nccc(CNc2cc(N3CCCC3CO)ncn2)n1 (stereo not given) | 87.89 |
| Cn1cc(CN2CCc3nc4ccccc4c(=O)n3CC2)cn1 | 97.31 |
| CC1(C)CCN(Cc2ccccc2-c2nc(C(C)(C)C)cc(=O)[nH]2)C1 | -0.3128 |
| CCN1CC(C(=O)NCc2cccc(SC)c2)CC1=O (stereo not given) | -13.72 |
| CCN1CCN(Cc2c(C3CCCC3)[nH]c3ncccc23)CC1 | 101.4 |
| CCCN(CCC)C(=O)c1cc(CN2CCC(O)CC2)on1 | -23.18 |

| Compound | Percent Effect [%] |
| --- | --- |
| CCOc1ccccc1OC1CCN(C(=O)c2ccc(=O)[nH]n2)CC1 | -11.25 |
| O=C(CS(=O)(=O)Cc1ccccc1)NCc1ccccc1F | -49.77 |
| O=C(c1cccnc1O)N1CCC2(CCCO2)CC1 | -3.936 |
| CC(C1CC1)N(C)Cc1nnc(-c2ccc(Br)s2)o1 (stereo not given) | -7.051 |
| O=S(=O)(c1ccc(Cl)s1)N1CCCn2ncnc21 | 95.01 |
| Cc1noc(C)c1CN(C)C(=O)C1CCCCN1CC(C)C (stereo not given) | 0.6295 |
| O=C(CN1CCc2cncnc2C1)NC(c1ccccc1)C1CC1 (stereo not given) | 5.851 |
| CC1(C)OC(=O)N(CC(=O)N2CCC(c3ccccc3F)C2)C1=O (stereo not given) | 96.35 |
| Cc1nnc2n1CCN(c1nc3ccccc3o1)C2 | 7.974 |
| CCCc1nc(CNC(=O)Cc2cc(C)no2)cs1 | -3.893 |
| CC(OCC1CC1)C(=O)N1CCCN(Cc2cnn(C)c2)CC1 (stereo not given) | 6.432 |
| Cc1cc(C(=O)NCC2SCCc3ccccc32)no1 (stereo not given) | 0.5755 |
| CN1CCC(c2nccnc2Nc2cnccn2)CC1 | 94.48 |
| Cc1nc(CN2CCCC(NCc3cnn(C)c3)C2)no1 (stereo not given) | 104.5 |
| CC(=O)N1CCCn2c(nc(CNS(=O)(=O)C3CC3)cc2=O)C1 | -2.795 |
| CCOC(=O)CNC(=O)N1CCc2onc(-c3ccc(Cl)cc3)c2C1 | -4.75 |
| CNC(=O)NC(=O)CCN1CCOC(c2ccc(Br)cc2)C1 (stereo not given) | 0.8414 |
| N#CCSCCCN1CCN(C(=O)c2ccccc2F)CC1 | 105.1 |
| CCn1cc(S(=O)(=O)NCC(c2ccccc2)N2CCOCC2)c(C)n1 (stereo not given) | 72.63 |
| CC(c1nnc(-c2cccs2)o1)N1CCn2c(nnc2C2CC2)C1 (stereo not given) | -4.966 |
| CC(C)N(C)C(=O)c1ccc(Cl)c(NC(=O)CCN2C(=O)CCC2=O)c1 | -4.274 |
| CCc1nc(NC(=O)Cc2csc(-c3nnc[nH]3)n2)sc1C | 3.287 |
| Cc1noc(C)c1CN(C)CC1CC(C2CCCCC2)=NO1 (stereo not given) | 7.193 |
| COCC1CN(Cc2sccc2C)Cc2nnn(CC3CC3)c21.O=C(O)C(F)(F)F (stereo not given) | 8.391 |
| CN(C)C1(CNc2nccc(-c3cnn(C)c3)n2)CCSC1 (stereo not given) | 0.386 |
| O=C(NC[C@]1(O)CN(Cc2ccccc2F)C[C@H]1O)c1cscn1 | 81.64 |
| Cc1cnc(C(=O)N2CCCN(Cc3csc(C)n3)CC2)cn1 | 7.438 |

| Compound | Percent Effect [%] |
| --- | --- |
| O=C(NCCCN1CCc2ccccc2C1)c1cccnc1O | 6.847 |
| COCCN1CCOCC12CCN(c1nccs1)CC2.O=C(O)C(F)(F)F | 44.08 |
| O=C(CCn1cnnn1)N1CCCC(CO)(CCCc2ccccc2)C1 (stereo not given) | 2.487 |
| CN(C)CC1(O)CCCN(c2noc(-c3ccccc3)n2)CC1 (stereo not given) | -6.371 |
| CC(C)[C@H]1COC(=O)N1Cc1nccn1C(C)C | -0.6769 |
| O=C(c1ccnn1-c1ccc2ccccn12)N1CCOCC1 | 95.26 |
| COc1cccc2c1ccn2CCC(=O)NCCCC(=O)O | 22.13 |
| CNC(=O)[C@@H]1C[C@@H](NC(=O)c2cn(C)nc2C)CN1Cc1sccc1C | 22.01 |
| O=C(c1cnccn1)N1CCC2(CC1)C(=O)NCC2c1ccccc1 (stereo not given) | -11.37 |
| Cc1noc(C)c1CN1C[C@H](OCC2CCN(C)CC2)[C@H]2COC[C@H]21.O=C(O)C(F)(F)F.O=C(O)C(F)(F)F | 122.2 |
| COC(=O)N1CCN2C[C@H](CO)[C@@H](c3ccccc3)[C@H]2C1 | 95.68 |
| Cn1cc(CN2CCCn3cnc(COCc4ccco4)c3C2)cn1 | -8.432 |
| Cc1cc(C)nc(N2Cc3cnn(Cc4ccc(F)cc4)c3C2)n1 | 10.67 |
| O=C(NC1CCOC1)c1cccc(S(=O)(=O)NCCCc2ncc[nH]2)c1 (stereo not given) | -8.272 |
| CNC(=O)[C@@H]1C[C@H]2CN(C(=O)c3ccco3)C[C@H]2N1C(C)C.O=C(O)C(F)(F)F | 99.89 |
| COCC(O)CN(C)C(=O)NC1CCN(S(C)(=O)=O)CC1 (stereo not given) | 12.14 |
| CCN1CCC2(CN(C(=O)N(C)C)CC23CCNCC3)C1=O.O=C(O)C(F)(F)F (stereo not given) | -16.29 |
| CCCC(=O)NCc1cc(Br)c(OC)c(OC)c1 | -2.36 |
| CC(C)c1nccn1C1CCCN(C(=O)c2ccc3c(c2)OCO3)C1 (stereo not given) | -3.611 |
| Cc1ccccc1OCCCNC(=O)C1(C)CC(=O)N2C=CC=CC2=N1 (stereo not given) | 112.8 |
| Cc1cc(C)n(CCC(=O)N2CCC(c3nc(C(C)C)no3)CC2)n1 | 8.819 |
| CCc1nn(C)c(Cl)c1CN1C[C@@H](NC(=O)N(C)C)[C@H](C(C)C)C1 | 3.461 |
| Cc1ccc(CC(=O)N2CCOC(c3nc(C(C)(C)C)n[nH]3)C2)cn1 (stereo not given) | 10.27 |
| CC1(C)[C@H](Cc2cc(CO)on2)C[C@@H]1N(CC1CC1)CC1CC1 | 3.295 |
| O=S(=O)(c1ccc(Cl)s1)N1CCCC(c2ncc[nH]2)C1 (stereo not given) | 4.292 |
| CS(=O)(=O)N1CCCC(c2cncc(Nc3ccccn3)n2)C1 (stereo not given) | 103.2 |
| O=C(NCCc1nncn1C1CC1)C1SCCc2ccccc21 (stereo not given) | -2.915 |

| Compound | Percent Effect [%] |
| --- | --- |
| O=C(CCn1cnnn1)N1CCCC(CO)(CCc2ccccc2)C1 (stereo not given) | -14.03 |
| N#Cc1ccc(C(=O)N2CCC3(CC2)C(=O)Nc2ccccc23)cn1 | -3.857 |
| Cc1cccc(CNC2CCCc3c2cnn3C)c1.Cl (stereo not given) | 0.5584 |
| CC(C(=O)O)N1CCc2onc(-c3ccc(F)c(F)c3)c2C1 (stereo not given) | -3.454 |
| CN(C)c1cc(C2CCCN(C(=O)c3ccc(=O)[nH]n3)C2)ccn1 (stereo not given) | 139.8 |
| COC(=O)c1ccc(/C=C/c2ncc(C(=O)O)s2)cc1 | 5.854 |
| Cc1ccc(CN2CCOC(C)(c3cnn(C)c3)C2)cc1 (stereo not given) | -10.42 |
| Cc1ccc(C(=O)N2CCC3(CC2)CC(NC(=O)C(C)C)CO3)cc1 (stereo not given) | -11.34 |
| CC(C)(C)CC(=O)NS(=O)(=O)c1ccc(C#N)cc1C(F)(F)F | 82.77 |
| CCc1ccc(CN2CCC3(CC2)C(=O)N(C)CCN3CC2CC2)cc1.O=C(O)C(F)(F)F | -26.46 |
| CCc1c(C)nn(CC(=O)NC(C(=O)O)c2c(C)n[nH]c2C)c1C (stereo not given) | 1.191 |
| CC(C)N(CC(N)=O)Cc1csc(COc2ccc(F)cc2)n1 | -2.254 |
| O=C(c1ccccc1)C1CCN(Cc2cc3c(cc2O)CCC3)CC1 | -3.001 |
| CCC(C)(C)C(=O)N1CCN(C2=NCC(C)S2)CC1 (stereo not given) | -0.6002 |
| CCCc1ccc(C(C)Nc2ncnc3c2CCNC3)cc1 (stereo not given) | -93.4 |
| CSCCCNC(=O)C(c1cccc(F)c1)N(C)C (stereo not given) | -14.22 |
| CCN1CCN(C(=O)c2scnc2C)CC1 | 114.5 |
| COc1cc(C)cc(-c2nc3c([nH]2)CCNC3)c1OC | 7.084 |
| COC(=O)c1ccoc1CN(C1CC1)C1CCS(=O)(=O)C1 (stereo not given) | 104.7 |
| CN(C)CCCNCC1CCOC(C)(C)C1 (stereo not given) | 84.35 |
| Cc1nn(C)cc1CN1CCc2nc3sccc3c(=O)n2CC1 | 108 |
| CC(NC(=O)CCc1nc(C(C)(C)C)no1)c1nnc2n1CCC2 (stereo not given) | 1.388 |
| Cc1csc(C2CCCN(C(=O)c3cnc[nH]3)C2)n1 (stereo not given) | -6.546 |
| Cn1cc(NC(=O)NCc2ccoc2)ccc1=O | 13.17 |
